Screens from PubChem BioAssay.
Shown are actives, neighbours in structure and some others; about 11% of the full set was active somewhere.
HPGD block – qHTS Assay for Inhibitors of HPGD (15-Hydroxyprostaglandin Dehydrogenase). 15-hydroxyprostaglandin dehydrogenase [NAD(+)] (Homo sapiens), P15428. purified HPGD, NADH fluorescence kinetic, PGE2 substrate. Potency, µM, actives largely listed as inhibitors. 4.3% of 150,000 active. AID 894, 2007; active = well fitted inhibition curve with a large enough effect, not every such curve was filed as active; inconclusive = small, poorly fitted or top-dose-only effect, or another doubt; inactive = no such curve, though single readings can be large or run the other way
Target sequence (P15428 whole entry, looked up): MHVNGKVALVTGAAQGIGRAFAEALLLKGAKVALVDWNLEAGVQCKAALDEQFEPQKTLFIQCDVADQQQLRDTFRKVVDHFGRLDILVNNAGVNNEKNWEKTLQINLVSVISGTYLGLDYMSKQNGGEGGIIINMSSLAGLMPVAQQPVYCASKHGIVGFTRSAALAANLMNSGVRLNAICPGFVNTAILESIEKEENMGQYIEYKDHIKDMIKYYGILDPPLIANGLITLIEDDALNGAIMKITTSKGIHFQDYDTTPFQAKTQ
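20 nM HPGD preincubated 15 min at room temperature with compound in 50 mM Tris-HCl pH 8, 0.01% Tween 20. Started with 1 mM NAD+ and 30 uM prostaglandin E2; NADH fluorescence (360/450 nm) read 5 times over 30-s intervals, last minus first.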
PNC assembly inh – High Content Assay for Compounds that inhibit the Assembly of the Perinucleolar Compartment; PC3M PTB-GFP, PNC prevalence imaging, 16 h; hits give low values; activity change (PNC), negative = inhibition, % at 10 µM; 3.1% of 140,000 active; AID 2417, 2010;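 active = readout at or below -70, meaning at least 70% loss of cells showing the perinucleolar compartment, a nuclear body marking cancer cells; inconclusive = readout between -30 and a set limit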
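Read-out is percentage of cells bearing a perinucleolar compartment, from automated 20x imaging of fixed, Hoechst-stained PC3M PTB-GFP cells. Cells were seeded 4 h, then exposed 16 h to compound (23 nl of library stock) in duplicate plates.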
HttQ103 aggreg – qHTS Multiplex Assay to Identify Dual Action Probes in a Cell Model of Huntington: Aggregate Formation (GFP). Potency, µM (highest dose often 46.1 µM), actives largely listed as inhibitors. 1.1% of 220,000 active. PC12 HttQ103-GFP aggregates, Acumen cytometry, 40 h. AID 1688, 2009; also: nearly all actives have a fitted effect of over 60% in size
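PC12 cells stably carrying ecdysone-inducible HTT exon 1 Q103–GFP were induced with tebufenozide (100 nM final) and treated with library compounds in titration. GFP aggregates in lysates were counted by laser scanning cytometry.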
ALDH1A1 inh – qHTS Assay for Inhibitors of Aldehyde Dehydrogenase 1 (ALDH1A1); Aldehyde dehydrogenase 1A1 (Homo sapiens), P00352; Purified ALDH1A1, NADH fluorescence, propionaldehyde substrate; Potency, µM (doses to about 75.3 µM), usual class: inhibitors; 7.3% of 220,000 active; active = well fitted inhibition curve with a large enough effect, not every such curve was filed as active; inconclusive = small, poorly fitted or top-dose-only effect, or another doubt; inactive = no such curve, though single readings can be large or run the other way
Target sequence (P00352 whole entry, looked up): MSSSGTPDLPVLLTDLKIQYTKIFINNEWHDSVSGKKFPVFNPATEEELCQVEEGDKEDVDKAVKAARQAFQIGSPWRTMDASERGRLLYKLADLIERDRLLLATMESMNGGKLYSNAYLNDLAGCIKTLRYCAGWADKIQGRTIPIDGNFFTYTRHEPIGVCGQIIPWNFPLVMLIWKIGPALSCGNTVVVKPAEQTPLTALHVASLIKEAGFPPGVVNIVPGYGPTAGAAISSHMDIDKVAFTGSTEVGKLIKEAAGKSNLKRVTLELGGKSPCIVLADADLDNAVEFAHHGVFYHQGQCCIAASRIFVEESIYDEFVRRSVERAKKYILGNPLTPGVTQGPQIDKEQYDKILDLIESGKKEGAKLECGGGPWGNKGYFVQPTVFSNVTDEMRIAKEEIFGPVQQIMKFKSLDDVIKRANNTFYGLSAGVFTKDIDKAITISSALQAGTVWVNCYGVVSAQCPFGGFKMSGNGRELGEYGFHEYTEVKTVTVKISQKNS
CBFb-RUNX1 inh – qHTS Assay for Compounds Blocking the Interaction Between CBF-beta and RUNX1 for the Treatment of Acute Myeloid Leukemia | 230,000 tested, under 10 active | AlphaScreen CBFb-His/RUNX1-biotin binding, biochemical | Potency, µM (doses to about 59.8 µM), actives largely listed as inhibitors | Runt-related transcription factor 1 (Homo sapiens) + Core-binding factor subunit beta …
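AlphaScreen proximity signal reports loss of binding between His-tagged CBF-beta and biotin-labelled RUNX1, each at 30 nM. Proteins are pre-associated for 20 minutes, compounds added for 15 minutes, then beads for 90 minutes, all at ambient temperature.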
HTT ATP protect – qHTS Multiplex Assay to Identify Dual Action Probes in a Cell Model of Huntington: Cytoprotection (ATP) | PC12 HTT-Q103 induced, cytoprotection, ATP luminescence, 40 h | Potency, µM (series often up to 56.4 µM), hits mostly activators | 0.14% of 230,000 active; also: nearly all actives have a fitted effect of over 45% in size
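Compounds were screened for protection of PC12 cells against cell death after tebufenozide induction (100 nM final) of mutant Huntingtin exon 1 (Q103) fused to GFP.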
Numbers stand for hits; . = inactive; ? = inconclusive; / = no result shown; [ ] = another dose, or the depositor's remark. Unless noted, calls follow the shape of the dose curve; as a rule, active = well fitted curve in the direction sought with a large enough effect; inconclusive = small, poorly fitted or top-dose-only effect, or another doubt; inactive = no such curve, though single readings can be large; an effect the other way counts as inactive or inconclusive.

SMILES	HPGD block	PNC assembly inh	HttQ103 aggreg	ALDH1A1 inh	CBFb-RUNX1 inh	HTT ATP protect
O=C(NCc1ccco1)c1ccc2c(c1)N(Cc1ccccc1)C(=O)CS2	.	.	.	.	.	.
COCCNC(=S)NNc1ccc(Cl)c(C(=O)O)c1	/	/	.[9.22 µM]	8.9µM	.	.[10 µM]
O=C(c1cnc(N2CCN(c3ncccn3)CC2)c2ccccc12)N1CCN(c2ccccn2)CC1	.	?	.	?	.	.
COc1ccc(C[C@@H]2c3cc(OC)c(OC)cc3CC[N@+]2(C)CCC(=O)OCCCCCOC(=O)CC[N@@+]2(C)CCc3cc(OC)c(OC)cc3[C@H]2Cc2ccc(OC)c(OC)c2)cc1OC	.	/	.	.	.	.
CN1c2ccccc2C(C)(C)C12CC(c1ccc(S(=O)(=O)N3CCCCC3)cc1)=NO2 (centres undefined)	.	?	.	.	.	.[10 µM]
S=c1[nH]nc(CSc2nc3ccccc3s2)o1	.	.	.	17.8µM	.	.
C/C(=N\Nc1ccccc1)c1c(O)cc(C)oc1=O	/	/	.	14µM	.	.[10 µM]
O=C(NCc1ccco1)c1nc2nc(-c3cccs3)cc(C(F)(F)F)n2n1	?	.	.	?	.	.
O=C1CC(N2CCC(c3nc4ccccc4[nH]3)CC2)C(=O)N1c1cccc(F)c1 (centres undefined)	/	/	.	11.2µM	.	/
Cn1nc(C(=O)NCc2ccccc2)c2ccccc2c1=O	.	.	.	20µM	.	.[10 µM]
COc1ccc(S(=O)(=O)Nc2cccc(N(C)S(C)(=O)=O)c2)cc1Br	/	.	.	?	.	.[10 µM]
CCc1ccc(-c2nc(CSCC(=O)N3CCN(c4ncccn4)CC3)c(C)o2)cc1	?	.	11µM	?	.	.
CCOCCCNS(=O)(=O)c1cc(Br)cc2c1N(C(=O)C1CC1)CC2	.	.	.	10µM	.	.
CCN1CCN(C(=O)c2cc3c(=O)n(C)c4ccccc4c3n2C)CC1	.	.	.	?	.	.
Fc1ccc(CSc2nncn2NC/C=C/c2ccccc2)cc1	.	-83.2	.	.	.	.[10 µM]
CCn1c(C)c(C(C)=O)c(N2CCN(c3cccc(Cl)c3)CC2)nc1=S	?	.	.	14.1µM	?	.
CC(C)NS(=O)(=O)c1ccc(CCC(=O)Nc2ccc3c(c2)OCCO3)cc1	.	.	.	.	.	.[1.9 µM]
CC1CC(C)CN(CCOc2cccc(Cl)c2Cl)C1 (centres undefined)	.	?	.	.	.	.[10 µM]
O=S(=O)(Cc1ccccc1)c1nnnn1-c1ccccc1	.	/	/	0.447µM	.	?
C=C(C)COc1ccc(-c2[nH]ncc2Oc2cccc(OC)c2)c(O)c1	.	.	?	.	.	.
CN(CC(CC(=O)Nc1nncs1)c1ccccc1)S(=O)(=O)c1ccccc1 (centres undefined)	.	.	?	8.91µM	.	.
COc1ccc(NC(=O)COC(=O)/C=C/C(=O)OCC(=O)Nc2ccc(OC)c(Cl)c2)cc1Cl	.	.	.	11µM	.	.[10 µM]
Cc1nnc(NC(=O)CSc2nnnn2Cc2ccccc2)s1	.	?	0.35µM	.	.	?
COC(=O)C1=C(C)N(Cc2ccccc2)[C@]23O[C@](C(=O)OC)(C(=O)N2C1c1ccccc1)C(C(=O)OC)C3C(=O)OC (some centres undefined)	/	/	/	.[13.5 µM]	.[13.1 µM]	.[10 µM]
COc1ccc(-c2nc(CSCC(=O)N3CCN(C(=O)c4ccco4)CC3)c(C)o2)cc1OC	.	?	.	20µM	.	.
SMILES	HPGD block	PNC assembly inh	HttQ103 aggreg	ALDH1A1 inh	CBFb-RUNX1 inh	HTT ATP protect
CCCn1c(SCC(=O)Nc2nonc2C)nnc1-c1ccoc1C	.	.	.	.	.	.
N#Cc1nc(-c2ccc(OCc3ccccc3)cc2)oc1NCc1cccnc1	?	?	13µM	?	.	.[0.074 µM]
O=C(O)c1cc(C(=O)O)c(-c2ccccc2)c(C(=O)O)c1	.	.	.	.	.	.
CC1CCN(c2nc3c(c(=O)n(C)c(=O)n3C)n2CCSc2nc3ccccc3o2)CC1	.	?	.	.	.	.[0.074 µM]
CC1CC(C)CN(C(=O)/C=C/c2ccc([N+](=O)[O-])s2)C1 (centres undefined)	/	/	.	2.82µM	.	?
CC(C)NC(=S)N/N=C/c1sc(N2CCCCC2)nc1-c1cccs1	.	?	.	?	.	.[10 µM]
S=c1[nH]nc(COc2cccc3ccccc23)n1Cc1ccccc1	/	/	.[9.22 µM]	/	.	.[10 µM]
C[C@]12CC[C@H]3c4ccc(OC[C@H]5CO5)cc4CC[C@H]3[C@H]1CC[C@@H]2O	/	/	/	.[13.5 µM]	.[13.1 µM]	.[10 µM]
COc1ccc(CCNC(=O)CSc2nc3[nH]ncc3c(=O)n2-c2ccc(C)c(Cl)c2)cc1OC	/	/	.	7.9µM	.	.
COCCn1c(=O)c(-c2ccccc2)nc2cnc(N3CCN(C)CC3)nc21	/	/	/	?	/	.
O=C(NCC1CCCO1)c1nc2c(nnn2Cc2ccccc2Cl)c(=O)[nH]1 (centres undefined)	13µM	.	?	.	.	.[10 µM]
COCCN1C(=O)c2ccccc2C(C(=O)N2CCN(c3ccccn3)CC2)C1c1ccc(F)cc1 (centres undefined)	.	-100.0	.	.	.	.[10 µM]
COc1ccc(CCNC(=O)c2cnn(-c3ccc(C)c(C)c3)c2NC(=O)c2ccco2)cc1OC	.	.	.	.	.	.
CCOC(=O)C1=C(C)OC(N)=C(C#N)C1c1cccs1 (centres undefined)	/	/	.	?	?	.
CCc1cccc(C)c1NC(=S)NCc1cccn1C	.	.	.	14µM	.	.[10 µM]
COc1cccc(-c2nnc3sc(-c4ccccn4)nn23)c1	22µM	.	.	.	.	.[0.074 µM]
O=C(CCCC(=O)N(CC(=O)NC1CCCC1)C1CCCC1)Nc1ccccn1	.	-123	.	?	.	.[10 µM]
O=S(=O)(c1ccccc1)N1CCC2(CCCN(Cc3ccccc3)C2)CC1	.	/	/	.	/	.
CCC(C)(C)OC	.	/	/	?	.	.
CCOC(=O)c1cc(-c2ccc(C#N)cc2)nc2c1c(C)nn2CCC#N	?	-111	.	?	.	.
CC(=O)OC[C@@H]1O[C@H](C/C=N\O[C@@H](C)CN2CCCc3nc(C)c(C)cc32)C=C[C@@H]1OC(C)=O	/	/	/	?	.[13.1 µM]	?
O=C(O)c1ccccc1N/N=C\c1ccnc2ccccc12	12.6µM	.	.	?	.	.
CC(=O)c1ccc(N2CCN(C(=O)c3cc(-c4cccnc4)nc4ccc(Br)cc34)CC2)cc1	/	/	.[9.22 µM]	.	.	.[10 µM]
COc1ccc([C@@H](Nc2ccccn2)c2cc(C(C)(C)C)cc(C(C)(C)C)c2O)cc1	.	/	/	.[13.5 µM]	/	.[10 µM]
CCOC(=O)c1c(NC(=O)CC(C)C)sc(C(C)=O)c1C	.	-100.0	.	?	.	.[10 µM]
Cc1cc(C(=O)COc2cccc(-n3cnnn3)c2)c(C)n1-c1ccccc1	.	?	11.2µM	.	.	.
COC(=O)c1ccccc1NC(=O)C1CC(=O)N(c2ccc(C)c(C)c2)C1 (centres undefined)	.	?	.	17.8µM	.	.[10 µM]
COc1ccc(NC(=S)NNC(=O)c2cccs2)cc1	.	-84	.	?	.	/
